Results taken from PubChem BioAssay AID1347131 (National Center for Advancing Translational Sciences (NCATS), 2019).
The whole screen tested about 410,000 compounds, of which about 2,000 (0.49%) were called active. About 8% were inconclusive and are not listed. The entries come from a sample that favours actives as a whole. Unmarked numbers belong to inactive results. Calls follow the shape of the full dose curve; tested in HEK293 reporter line.

test: qHTS Assay for Foot and Mouth Disease Virus Antivirals: Primary Screen against the MLPCN compound library; conditions: FMDV antiviral cell-based qHTS; series mostly up to 57.9 µM; activity, negative = inhibition: at the top concentration; also: nearly all actives have a fitted effect of over 55% in size
Potency is read from the fitted curve at half-maximal effect.

Going from `O=P(c1ccccc1)(c1ccccc1)c1nc(-c2ccccc2)oc1NCc1ccccc1` to `C=C[C@H](Cc1ccccc1)N(Cc1ccccc1)S(=O)(=O)N(Cc1ccccc1)[C@H](C=C)Cc1ccccc1`, the “activity, negative = inhibition” value falls from -30.8% to -45.3%.

Going from `Cc1cc(C)c(C(N)=O)c(SCC(=O)c2cc(C)c(C)cc2C)n1` to `C/C(N)=C(/C#N)C(=O)CSc1nc2scc(-c3ccc(F)cc3)c2c(=O)n1C`, the “activity, negative = inhibition” value falls from -34.3% to -35.4%.

First: CCOc1ccc2nc(NS(=O)(=O)c3ccc(NC(C)=O)cc3)sc2c1
Second: CC(=O)Nc1ccc(S(=O)(=O)Nc2nc3ccccc3s2)cc1
The “activity, negative = inhibition” value of the first is lower: 109% for the first, 135% for the second.

First: O=C(Nc1ccc2nc(SCCOc3ccccc3)sc2c1)c1cccs1
Second: CCOc1ccc(C(=O)Nc2ccc3nc(SCC(=O)N(C)c4ccccc4)sc3c2)cc1
The “activity, negative = inhibition” value of the first is higher: -40.5% for the first, -42.4% for the second.

Compared with `CCOc1ccc2nc(NC(=O)c3cccn(Cc4ccc(C)cc4)c3=O)sc2c1`, `CCN(CC)S(=O)(=O)c1ccc(C)c(NC(=O)CSc2nc3ccc(C)cc3[nH]2)c1` is lower in “activity, negative = inhibition” value: -27% for the first, -35.3% for the second.

Compared with `CN1/C(=C\C(=O)COC(=O)CNC(=O)c2ccc3ccccc3c2)C(C)(C)c2ccccc21`, `Cc1cccc(C(=O)O/N=C(\N)Cc2cccc3ccccc23)c1` is lower in “activity, negative = inhibition” value: -30.8% for the first, -40.4% for the second.

First: O=C(NCCc1ccc(F)cc1)C(=O)NCC(c1cccs1)S(=O)(=O)c1ccccc1 (centres undefined)
Second: c1ccc(C(=NNc2nc3ccccc3s2)c2ccccn2)cc1
The “activity, negative = inhibition” value of the first is higher: -31.1% for the first, -31.5% for the second.

First: CCCCCn1c(CCCNC(=O)c2cccc(C)c2)nc2ccccc21
Second: CCOc1ccccc1C(=O)NC(C(=O)N(C)Cc1ccc2c(c1)OCO2)C(C)C (centres undefined)
The “activity, negative = inhibition” value of the first is lower: -37.7% for the first, -33.9% for the second.

Compared with `COc1ccccc1N=C1SCC(=O)N1c1ccccc1OC`, `c1ccc(C2=Nn3c(nnc3-c3ccccn3)SC2)cc1` is lower in “activity, negative = inhibition” value: -30.3% for the first, -38.5% for the second.

Going from `CSCCC(c1nnnn1C1CCCCC1)N1CCC(n2c(=O)[nH]c3ccccc32)CC1` (centres undefined) to `Cc1oc(-c2cccs2)nc1CSCC(=O)N1CCC2(CC1)OCCO2`, the “activity, negative = inhibition” value rises from -34.1% to -30.5%.

Going from `CCCS(=O)(=O)c1cscc1NC(=O)c1c(-c2c(F)cccc2Cl)noc1C` to `COc1ccc2c(CC(=O)Nc3ccccc3N3CCOCC3)coc2c1`, the “activity, negative = inhibition” value rises from -35.1% to -30.6%.

In the case of `Cc1cc(=S)nc(-c2ccccn2)[nH]1`, the “activity, negative = inhibition” value is reported as -33.8%.

With `CSc1nc2ccc(NC(=O)c3ccccn3)cc2s1` the Potency was 15.8 µM (active).
In the case of `CCOc1ccc2nc(NC(=O)c3ccccn3)sc2c1`, the Potency is reported as 12.6 µM (active).
In the case of `Cc1cccc(C(=O)n2c(=S)nc3cc(C)ccn32)c1`, the Potency is reported as 11.2 µM (active).
For `c1ccc2sc(NN=C3CCCCCC3)nc2c1`, the Potency was 15.8 µM (active).
For `c1ccc(-c2nnc(-c3ccccn3)s2)nc1`, the Potency was 14.1 µM (active).
For `C/C(N)=C(/C#N)C(=O)CSc1nc2ccc(C)cc2[nH]1`, the Potency was 22.4 µM (active).
